According to PubChem BioAssay AID1159580 (chemical genetic matrix, 2015):
Out of some 5,500 compounds screened, about 2,000 (36%) were called active. Another 18% or so got no clear call; they are omitted. Cut-off read from the data, not from the text of the source: active = normalized growth mostly below about 0.91 (no sharp cut-off); inconclusive = no clear call, values can overlap the other calls; inactive = mostly above about 0.92. This is one part of the list.

Test: chemical genetic growth profiling, strain panel (AID 1159580);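 note: tested at 20 µM; growth read once vehicle control cultures reached saturation at 30 °C; 1 = growth at the plate median or of vehicle wells; lower values mean less growth of the strain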
Settings: growth OD

Measured: normalized growth

COc1cc([C@@H]2c3cc4c(cc3[C@H](O)[C@H]3COC(=O)[C@@H]23)OCO4)cc(OC)c1OC
inactive: S. cerevisiae deletion strains, locus YKL009W, strain mrt4, active compounds read low 1 | S. cerevisiae deletion strains, locus YKL068W, active compounds read low 0.977 | S. cerevisiae deletion strains, locus YKL085W, strain MDH1 (second series), active compounds read low 1 | S. cerevisiae deletion strains, locus YKL085W, strain MDH1, active compounds read low 1 | S. cerevisiae deletion strains, locus YKL160W, strain elf1, active compounds read low 1.02 | S. cerevisiae deletion strains, locus YKR001C, strain vps1, active compounds read low 0.978 | S. cerevisiae deletion strains, locus YKR026C, strain gcn3, active compounds read low 1.02 | S. cerevisiae deletion strains, locus YKR091W, strain srl3, active compounds read low 1.02 | S. cerevisiae deletion strains, locus YLL001W, strain dnm1, active compounds read low 1.01 | S. cerevisiae deletion strains, locus YLL026W, active compounds read low 1.01 | S. cerevisiae deletion strains, locus YLL041C, strain sdh2, active compounds read low 1.02 | S. cerevisiae deletion strains, locus YLR027C, strain aat2, active compounds read low 1.03 | S. cerevisiae deletion strains, locus YLR039C, strain RIC1, active compounds read low 0.996 | S. cerevisiae deletion strains, locus YLR058C, strain SHM2, active compounds read low 1.01 | S. cerevisiae deletion strains, locus YLR102C, strain apc9, active compounds read low 0.984 | S. cerevisiae deletion strains, locus YLR113W, strain HOG1, active compounds read low 0.997 | S. cerevisiae deletion strains, locus YLR221C, strain rsa3, active compounds read low 0.999 | S. cerevisiae deletion strains, locus YLR258W, strain gsy2, active compounds read low 1.02 | S. cerevisiae deletion strains, locus YLR262C, strain YPT6 (second series), active compounds read low 1.04 | S. cerevisiae deletion strains, locus YLR262C, strain YPT6, active compounds read low 0.991 | S. cerevisiae deletion strains, locus YLR268W, strain sec22, active compounds read low 0.971 | S. cerevisiae deletion strains, locus YLR320W, strain mms22, active compounds read low 1.01 | S. cerevisiae deletion strains, locus YLR330W, strain CHS5, active compounds read low 0.998 | S. cerevisiae deletion strains, locus YLR342W, strain FKS1 (second series), active compounds read low 1.02 | S. cerevisiae deletion strains, locus YLR342W, strain FKS1, active compounds read low 1.02 | S. cerevisiae deletion strains, locus YLR357W, strain rsc2, active compounds read low 1.02 | S. cerevisiae deletion strains, locus YLR370C, strain arc18, active compounds read low 1.03 | S. cerevisiae deletion strains, locus YLR371W, strain rom2, active compounds read low 0.972 | S. cerevisiae deletion strains, locus YLR384C, strain iki3, active compounds read low 1.02 | S. cerevisiae deletion strains, locus YLR418C, strain cdc73, active compounds read low 1.05 | S. cerevisiae deletion strains, locus YML016C, strain PPZ1, active compounds read low 0.997 | S. cerevisiae deletion strains, locus YML032C, strain rad52, active compounds read low 1.02 | S. cerevisiae deletion strains, locus YML120C, strain ndi1, active compounds read low 1.01 | S. cerevisiae deletion strains, locus YML124C, strain tub3, active compounds read low 0.993 | S. cerevisiae deletion strains, locus YMR058W, strain fet3, active compounds read low 1.02 | S. cerevisiae deletion strains, locus YMR078C, strain ctf18, active compounds read low 0.991 | S. cerevisiae deletion strains, locus YMR125W, strain sto1, active compounds read low 1.02 | S. cerevisiae deletion strains, locus YMR129W, active compounds read low 1.02 | S. cerevisiae deletion strains, locus YMR205C, strain PFK2, active compounds read low 1.02 | S. cerevisiae deletion strains, locus YMR223W, strain ubp8, active compounds read low 1.01 | S. cerevisiae deletion strains, locus YMR231W, strain pep5, active compounds read low 1.03 | S. cerevisiae deletion strains, locus YMR263W, strain SAP30, active compounds read low 1.01 | S. cerevisiae deletion strains, locus YMR307W, strain GAS1, active compounds read low 1.05 | S. cerevisiae deletion strains, locus YNL067W, strain RPL9B, active compounds read low 1.01 | S. cerevisiae deletion strains, locus YNL071W, strain lat1, active compounds read low 1.02 | S. cerevisiae deletion strains, locus YNL153C, strain GIM3, active compounds read low 1.03 | S. cerevisiae deletion strains, locus YNL183C, strain NPR1, active compounds read low 0.904 | S. cerevisiae deletion strains, locus YNL209W, strain ssb2, active compounds read low 1.01 | S. cerevisiae deletion strains, locus YNL233W, strain BNI4, active compounds read low 1.01 | S. cerevisiae deletion strains, locus YNL248C, strain rpa49, active compounds read low 1.01 | S. cerevisiae deletion strains, locus YNL250W, strain rad50, active compounds read low 0.95 | S. cerevisiae deletion strains, locus YNL271C, strain bni1, active compounds read low 0.993 | S. cerevisiae deletion strains, locus YNL298W, strain CLA4, active compounds read low 0.997 | S. cerevisiae deletion strains, locus YNL307C, strain MCK1, active compounds read low 0.992 | S. cerevisiae deletion strains, locus YNL322C, strain KRE1 (second series), active compounds read low 1.01 | S. cerevisiae deletion strains, locus YNL322C, strain KRE1, active compounds read low 1 | S. cerevisiae deletion strains, locus YNR049C, strain mso1, active compounds read low 1.02 | S. cerevisiae deletion strains, locus YNR052C, strain pop2, active compounds read low 1.01 | S. cerevisiae deletion strains, locus YOL012C, strain htz1 0.992 | S. cerevisiae deletion strains, locus YOL147C, strain pex11, active compounds read low 0.993 | S. cerevisiae deletion strains, locus YOR001W, strain rrp6, active compounds read low 1.04 | S. cerevisiae deletion strains, locus YOR061W, strain CKA2, active compounds read low 1 | S. cerevisiae deletion strains, locus YOR069W, strain VPS5, active compounds read low 0.991 | S. cerevisiae deletion strains, locus YOR070C, strain gyp1, active compounds read low 1.02 | S. cerevisiae deletion strains, locus YOR080W, strain dia2, active compounds read low 1.03 | S. cerevisiae deletion strains, locus YOR083W, strain WHI5, active compounds read low 1.02 | S. cerevisiae deletion strains, locus YOR106W, strain vam3, active compounds read low 1.04 | S. cerevisiae deletion strains, locus YOR136W, strain idh2, active compounds read low 0.98 | S. cerevisiae deletion strains, locus YOR144C, strain elg1, active compounds read low 1 | S. cerevisiae deletion strains, locus YOR184W, strain ser1, active compounds read low 0.999 | S. cerevisiae deletion strains, locus YOR231W, strain MKK1, active compounds read low 0.996 | S. cerevisiae deletion strains, locus YOR265W, strain rbl2, active compounds read low 1.02 | S. cerevisiae deletion strains, locus YOR270C, strain vph1, active compounds read low 1.03 | S. cerevisiae deletion strains, locus YOR290C, strain snf2, active compounds read low 1.01 | S. cerevisiae deletion strains, locus YOR316C, strain cot1, active compounds read low 0.995 | S. cerevisiae deletion strains, locus YPL051W, strain arl3, active compounds read low 1.02 | S. cerevisiae deletion strains, locus YPL055C, strain LGE1, active compounds read low 1.02 | S. cerevisiae deletion strains, locus YPL078C, strain atp4, active compounds read low 1.02 | S. cerevisiae deletion strains, locus YPL106C, strain sse1, active compounds read low 1 | S. cerevisiae deletion strains, locus YPL240C, strain hsp82, active compounds read low 1.02 | S. cerevisiae deletion strains, locus YPL241C, strain CIN2, active compounds read low 1 | S. cerevisiae deletion strains, locus YPL256C, strain CLN2, active compounds read low 0.967 | S. cerevisiae deletion strains, locus YPR119W, strain clb2, active compounds read low 0.986 | S. cerevisiae deletion strains, locus YPR141C, strain kar3, active compounds read low 0.988 | S. cerevisiae deletion strains, locus YPR163C, strain tif3, active compounds read low 0.996 | S. cerevisiae deletion strains, locus YPR167C, strain met16, active compounds read low 0.989 | S. cerevisiae deletion strains, strain wtn01, active compounds read low 0.945 | S. cerevisiae strains, strain wild type, active compounds read low 1.02
